Hits are enriched below; roughly 2.8% of the tested compounds scored in any of these assays.
TRPM1 prom inh: inhibitors of MITF-dependent TRPM1 promoter reporter, primary screen, cell-based, SK-MEL-5, single point, luciferase; actives 0.83% (n = 330,000); inhibition, % at 12.5 µM; AID 488899, 2010; SK-MEL-5 TRPM1 promoter luciferase, 24 h;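 active = mean inhibition across replicates of 60% or more, whatever share of single replicates reaches that level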
Beta2AR agonist: beta2AR agonists driving receptor internalization, primary screen, cell-based, FAP fluorogen, flow cytometry | Beta-2 adrenergic receptor (Homo sapiens), P07550 | Am2.2-beta2AR cells | response, % (no concentration beside the values) | actives 0.43% (n = 340,000) | AID 504454, 2011;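 active = response above a set limit, near 3 SD of response in nonfluorescent compounds, cut at about 42% in these data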
Target sequence (P07550 whole entry, looked up): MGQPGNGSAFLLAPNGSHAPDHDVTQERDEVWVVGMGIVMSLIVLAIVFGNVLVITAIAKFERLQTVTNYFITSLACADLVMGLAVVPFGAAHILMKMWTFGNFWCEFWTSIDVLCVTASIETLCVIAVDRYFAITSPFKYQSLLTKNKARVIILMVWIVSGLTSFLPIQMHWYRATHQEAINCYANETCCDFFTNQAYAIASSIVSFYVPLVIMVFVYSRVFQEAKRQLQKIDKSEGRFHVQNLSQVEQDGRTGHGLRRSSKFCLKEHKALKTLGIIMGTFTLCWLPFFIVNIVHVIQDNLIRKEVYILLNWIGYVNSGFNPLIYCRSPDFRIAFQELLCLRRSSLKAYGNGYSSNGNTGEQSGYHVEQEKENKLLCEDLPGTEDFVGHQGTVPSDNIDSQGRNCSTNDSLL
Peg3 prom inh: Peg3 promoter-driven luciferase inhibitors, primary screen, cell-based, HeLa, luciferase luminescence | actives 1.7% (n = 360,000) | AID 588405, 2011 | inhibition, % at 20 µM | HeLa PEG-Prom luciferase reporter, overnight;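 active = inhibition of at least 50% at 20 µM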
CF NFkB inh: inhibitors of PAF-induced NF-kB signaling, primary screen, cell-based, GFP fluorescence, uHTS | KKLEB NF-kB-GFP reporter, GFP fluorescence overnight | inhibition, % at 5 µM | actives 0.86% (n = 360,000) | AID 588850, 2011;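 active = at least 50% inhibition at 5 µM, scaled per plate between neutral and stimulator controls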;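 note: PAF is a Pseudomonas aeruginosa culture filtrate used as stimulus; plate controls were PAF-stimulated DMSO wells for no effect and unstimulated DMSO wells for full effect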
HIF-2a block: HIF-2a reporter inhibitors, primary screen, luminescence, 786-0 RCC cells; 786-0 RCC cells HIF-2a reporter, luciferase luminescence, overnight; inhibition, % at 18.8 µM; actives 0.72% (n = 360,000);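 active = inhibition of the luminescence signal of 40% or more relative to plate controls, in a single-dose primary screen at 18.75 µM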
KKLEB cytotox: cytotoxicity in KKLEB CF airway cells, primary screen, cytotoxicity control for CF NF-kB inhibitor project, cell-based, uHTS, fluorescence assay plates; actives 0.36% (n = 360,000); KKLEB CF airway cells viability, ATPlite luminescence, overnight; stronger effect = lower value; cells stimulated with P. aeruginosa culture filtrate; AID 602141, 2011; activity change (cytotoxicity), % at 5 µM;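 active = corrected activity change at or below -50% at 5 µM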
* = called active by the depositor; · = not tested or not shown.

SMILES | TRPM1 prom inh | Beta2AR agonist | Peg3 prom inh | CF NFkB inh | HIF-2a block | KKLEB cytotox
CC(C)(C)c1cc[n+](C2=C([O-])c3ccccc3C(=O)/C2=N\S(=O)(=O)c2cccs2)cc1 | · | 1 | 57* | 75* | 26 | -28
O=C(Nc1ccc(F)cc1)c1nc[nH]c1C(=O)Nc1ccc([N+](=O)[O-])cc1 | 1 | -8 | 4 | 22 | 14 | -29
COc1cc(OC)c2nc(C)c3c(c2c1)N(c1ccc(O)cc1)CC3 | 1 | -3 | 65* | -223 | 22 | 7
O=C1C(Cl)=C(NCc2ccco2)C(=O)c2ccccc21 | 94* | 2 | -50 | 74* | -8 | 0
Cc1cccc(C)c1NC(=O)C(CCc1ccccc1)N1CCN(C)CC1 (stereo unspecified) | · | · | · | · | -1 | ·
Cc1ccc(-c2cc(C(=O)N3CCN(c4ccc(F)cc4)CC3)c3ccccc3n2)o1 | -29 | -1 | -25 | -1 | -84 | -6
COC(=O)Nc1nc2ccc(C(=O)c3cccs3)cc2[nH]1 | 21 | 12 | -158 | 60* | -79 | 9
CS(=O)(=O)c1cc([N+](=O)[O-])c(Sc2nc3ccccc3[nH]2)c([N+](=O)[O-])c1 | 45 | 63* | 23 | -58 | 4 | 10
CC(C)C[C@H]1CNC(=S)N1C[C@H]1CCCN1C[C@H](CC(C)C)N1C[C@H](Cc2ccc(O)cc2)N(CC2CCCCC2)C1=S | · | · | · | · | -22 | ·
COc1ccccc1Cc1c(C2CCCCC2)nc2ccc(C)cn12 | · | · | 74* | 1 | -54 | 0
CC(C)C[C@@H](CN1CCCC1CN1C(=S)NC[C@@H]1Cc1ccccc1)N1C[C@H](Cc2ccc(O)cc2)N(CCc2ccccc2)C1=S (stereo partly specified) | · | · | · | · | -10 | ·
Cc1cc(-c2nc3ncccc3o2)ccc1NC(=O)c1ccc([N+](=O)[O-])o1 | -3 | 0 | -6 | 16 | -2 | -7
COc1cccc(NC(=O)C2(C)CCCN2C(=O)C(C)C)c1OC (stereo unspecified) | · | · | -5 | -2 | -2 | 8
O=C(O)c1cc([N+](=O)[O-])c(Sc2nc3ccccc3[nH]2)c([N+](=O)[O-])c1 | 8 | -1 | 2 | -1 | 8 | 8
N#Cc1ccc(Nc2nc(-c3ccc(O)cc3O)cs2)cc1C(F)(F)F | -11 | 7 | 103* | 6 | -59 | 10
O=C(CCN1C(=O)/C(=C/c2ccccc2Cl)SC1=S)N1CCOCC1 | 18 | 7 | 76* | 72* | -15 | -11
Cc1cc(C)c2c(c1)/C(=C/C(=O)c1ccc(Br)s1)C(=O)N2 | 59 | 65* | 52* | 40 | 4 | -61*
COc1ccc(/C=N/NC(=O)c2nc(Cl)c(Cl)c(N)c2Cl)cc1COc1ccccc1F | 0 | 50* | 28 | 14 | 26 | -18
CN1C2=CC=CC=CC2=[N+](C)C12C=CC(=[N+]([O-])[O-])C=C2[N+](=O)[O-] (stereo unspecified) | 13 | 10 | 13 | -8 | -3 | 4
CN(C)C(=O)c1ccc(SC(=S)NCc2ccccc2)cc1 | · | · | 85* | 8 | 4 | -6
Clc1ccc(C(c2ccccc2)N2CCNCC2)cc1 (stereo unspecified) | -7 | 20 | -22 | 3 | -4 | -11
N#Cc1cccnc1N1CCN(C(C(=O)NC2CCCC2)c2ccc(F)cc2)CC1 (stereo unspecified) | · | · | · | · | -2 | ·
